Data as given in ChEMBL document CHEMBL3988442, “University of Dundee, Small-Polar-MMV Screening Library” (2021).
The campaign covered roughly 48,000 compounds. About 13,000 (27%) showed an effect of 50% or more. This is one part of the list.

System: Wolbachia pipientis
Assay: Anti-Wolbachia Cell-Based Screen
Assay type: functional
Parameters: scale not given: in the data most compounds retested in dose-response had high values
Settings: 5 µM

Row | SMILES | Percent Effect
1 | CN1CCC(CNC(=O)c2ccc(O)nc2)c2ccccc21 (stereo not given) | -12.01%
2 | COc1ncc(C2(O)CCN(Cc3cccc(F)c3F)CC2)c(OC)n1.Cl | 130.5%
3 | CC(Oc1ccccc1C(F)(F)F)C(=O)NCCNC(=O)C1CC1 (stereo not given) | -69.67%
4 | CCCN(C(=O)CS(=O)(=O)c1ccccc1)c1cccc(C)c1 | -28.2%
5 | Cc1cccc(CN(Cc2ccccn2)Cc2ncc(C(C)(C)C)o2)c1 | -46.43%
6 | CC(C)c1nccn1CCC(=O)N1CCCC1c1cccn1C (stereo not given) | 1.985%
7 | Cc1nc(C2CCCN2C(=O)CCCn2cccn2)no1 (stereo not given) | 80.92%
8 | CC(C(=O)NC1CC1)S(=O)(=O)c1cc2c(cc1Cl)OCCO2 (stereo not given) | -15.14%
9 | CCc1nc(NCC(=O)N2CCOCC2)c2c(n1)c(C)nn2CC | 7.048%
10 | Cc1nc(CN2C(=O)C[C@H]3[C@H]2CCN3C2CCOC2)cs1.O=C(O)C(F)(F)F (stereo not given in full) | 104.4%
11 | CC(C)c1nsc(N2CCn3c(nnc3C(F)(F)F)C2)n1 | -8.607%
12 | CC(C)c1cc(C(=O)NCc2nc(-c3ccc(F)cc3)n[nH]2)n[nH]1 | 8.194%
13 | Cc1cnn(CC2CCCN2C(=O)CCc2c(C)noc2C)c1 (stereo not given) | 111.6%
14 | NCC1Cc2cc(-c3cnccn3)cc(Cl)c2O1 (stereo not given) | 3.613%
15 | COc1ccc2c(c1)CCCN(C(C)C(=O)NC(C)C)C2 (stereo not given) | -4.844%
16 | CC(=O)N[C@@H]1CN(C(=O)CC2CC2)C[C@H]1O | 207.4%
17 | CC(C)CN1C(=O)C2(CCN(Cc3nccs3)C2)c2ccccc21.O=C(O)C(F)(F)F (stereo not given) | 21.56%
18 | CN(CC1CCN(c2ccccc2)C1)c1ccc(Cn2ccnc2)cn1 (stereo not given) | -14.61%
19 | Cc1n[nH]c(C)c1CCNC(=O)C1CCCN(Cc2ccco2)C1 (stereo not given) | -10.07%
20 | CC(C)n1nc2c(cc1=O)CN(Cc1nc(-c3ccoc3)no1)CC2 | 17.12%
21 | c1ccc(C(Cn2cccn2)Nc2cnccn2)cc1 (stereo not given) | 93.79%
22 | CN(C)CCN1CC2(CCC1=O)CCN(C(=O)c1ccn(C)n1)CC2 | 6.742%
23 | Cc1ccc(N2CCCC(NCc3ccsc3)C2)nn1 (stereo not given) | -6.53%
24 | Cc1noc(CCCC(=O)NCC(c2ccco2)N2CCCCC2)n1 (stereo not given) | -0.8117%
25 | c1csc(-c2noc(CCCNC3CCc4ncnn4C3)n2)c1 (stereo not given) | 7.784%

Row | SMILES | Percent Effect
26 | COCC1CCN(C(=O)c2cc(-c3ccco3)nc3c(Cl)cccc23)C1 (stereo not given) | -13.75%
27 | COCC1CN(C(=O)[C@H]2CCCO2)Cc2nnn(CC3CC3)c21 (stereo not given in full) | -4.44%
28 | CC(C)C(=O)NS(=O)(=O)CCc1ccccc1 | -1.365%
29 | Cc1ccc(Oc2ncccc2C(=O)N(C)CC2OCCO2)c(C)c1 | 132.9%
30 | CCCNC(=O)CCNC(=O)N1CCC(=Cc2ccccc2)CC1 | 1.443%
31 | Cc1cc(C(=O)NCC2Cn3nnc(C)c3CO2)no1 (stereo not given) | 3.49%
32 | O=C(c1ccc(C2CCCO2)s1)N1CCOCC1 (stereo not given) | 12.38%
33 | O=C([C@@H]1CCCN1c1nccc(Nc2ccccc2)n1)N1CCCCC1 | 107.6%
34 | CCOC1CCN(C(=O)c2csc(S(N)(=O)=O)c2)CC1 | 18.04%
35 | COC(=O)[C@H]1CN(C(=O)NC(C)C)CCN1C(=O)c1cccs1 | 13.93%
36 | CCOCCCC(=O)NCc1ccc(N2CCCCC2)cc1 | 1.636%
37 | CN1CCC(c2[nH]ncc2S(C)(=O)=O)CC1 | 125.9%
38 | O=C(O)C(F)(F)F.O=S(=O)(C1CC1)N1CCO[C@@H]2CN(Cc3cccs3)C[C@@H]2C1 | 3.839%
39 | COc1cc(Cl)c(C)cc1NC(=O)CCNc1ccc(C#N)cn1 | -3.637%
40 | CCc1nc2ccccc2c(=O)n1CC1(O)CCN(S(C)(=O)=O)CC1.Cl | -5.087%
41 | CC(C)(C)NC(=O)NC(=O)CNC(C)(C)c1ccc2c(c1)OCCO2 | 3.102%
42 | Cc1nc(NCc2nccn2C)cc(C2COCCN2)n1 (stereo not given) | 145.4%
43 | Cc1ccc2c(c1)C1(CCNCC1)CN2C(=O)C(C)C | -27.38%
44 | CC(C)C(C)n1nccc1NC(=O)Cn1cnc2ccccc21 (stereo not given) | 92.25%
45 | CC1CCC(NS(=O)(=O)CC(=O)Nc2ccc(N3CCCC3)cn2)CC1 (stereo not given) | -1.172%
46 | CCN1CCN(Cc2ccnc(-c3cccnc3)n2)CC1.O=C(O)CC(O)(CC(=O)O)C(=O)O | -7.954%
47 | C1CN(c2nc(C3CC3)no2)CCN(C2CCOCC2)C1 | 3.883%
48 | O=C(CC1=CCCCC1)NCCc1csc(N2CCCC2)n1 | -4.83%
49 | CC(C)c1nccn1C1CCCN(C(=O)c2cnn(C)c2C2CC2)C1 (stereo not given) | -1.568%
50 | CCN1CCC2(CC1)CN(C(C)=O)c1ccc(C)cc12 | -4.945%

Row | SMILES | Percent Effect
51 | CS(=O)(=O)CCOCCNc1cncc(Br)c1 | -7.579%
52 | O=C(Nc1ccccc1OCCc1ccccn1)N1CCOCC1 | 129.1%
53 | COc1ccc(CNc2c(C)nn(C(C)C)c2C)cc1OC.Cl | 8.952%
54 | Cc1n[nH]cc1CNCC(c1cccc(F)c1)N(C)C (stereo not given) | -5.12%
55 | Cc1ccc(CNC2(Cc3cc(CO)on3)COC2)o1 | -19.01%
56 | CO[C@@H]1CCN(c2ncc(F)cn2)[C@@H]2CN(Cc3cccnc3)C[C@@H]21.O=C(O)C(F)(F)F.O=C(O)C(F)(F)F.O=C(O)C(F)(F)F | -6.486%
57 | Cc1ccc(N2CCC(C(O)c3cccs3)CC2)nn1 (stereo not given) | 12.98%
58 | Cc1nc(CCC(N)=O)cc(C2CCCCN2S(C)(=O)=O)n1 (stereo not given) | 110.4%
59 | COc1ccc(OC)c(CN2CCCCCC2c2cccs2)c1 (stereo not given) | -3.603%
60 | CN(CCO)Cc1nnc(C2CCN(C(=O)c3cccn3C)CC2)n1C | -1.148%
61 | CN(Cc1cccs1)C(=O)CS(=O)(=O)Cc1ccc(Cl)c(Cl)c1 | 0.1099%
62 | CN1CCN(c2nc(-c3cnn(C)c3)cs2)CC1 | 4.898%
63 | Cc1ccc2nc(C(=O)N3CCNC(=O)C3c3cccc(F)c3)cn2c1 (stereo not given) | -1.772%
64 | CC(NC(=O)Nc1ccccc1CN1CCOCC1)c1nccs1 (stereo not given) | 15.83%
65 | Cc1cnn(CC2CCCN2C(=O)c2ccc(C(N)=O)cn2)c1 (stereo not given) | -6.228%
66 | O=C1CNc2ncnc(Nc3cnn(Cc4cccc(F)c4)c3)c2N1 | 115.2%
67 | Cc1nc(CN2CCN(c3ccc4nncn4n3)C(C)C2)oc1C (stereo not given) | 98.31%
68 | CN(C)c1ncc(-c2c(-c3ccccc3)ncn2C(CO)C(=O)O)cn1 (stereo not given) | -11.25%
69 | NCc1cccc(-c2cccnc2C(=O)NCCN2CCCC2)c1 | 177.6%
70 | CS(=O)(=O)NC[C@]12COC[C@H]1CN(C(=O)c1ncccn1)C2 | 4.055%
71 | Cc1nc(CN2CCCC(c3cnccn3)C2)cs1 (stereo not given) | 124.4%
72 | CCc1nccn1CC(=O)Nc1cccc(C(=O)N(C)C)c1 | 117.3%
73 | CCCNC(=O)NC(=O)CNC(C)(C)c1ccc2c(c1)OCCO2 | 109.8%
74 | CCN(CC)CCn1cc(NC(=O)CNc2ccccc2OC)cn1 | 1.772%
75 | Cc1cc(=O)c(C(=O)N2CCC(C(O)Cc3ccccc3)CC2)c(C)[nH]1 (stereo not given) | 97.46%

Row | SMILES | Percent Effect
76 | O=C1NCCN1C1CCCN(Cc2nnc(-c3ccc(F)cc3)o2)C1 (stereo not given) | 8.098%
77 | CCNC(=O)[C@@H]1C[C@H](N)CN1Cc1ccc2cccc(Cl)c2n1 | 33.76%
78 | CC(C)(C)n1cc(C(=O)N2CCN(Cc3ccccc3F)CC2)cn1 | -9.517%
79 | O=C(Cc1ccccn1)N1CCn2cc(Cn3cncn3)nc2C1 | 22.42%
80 | O=C(NCCn1ccnc1)NCC(c1ccco1)N1CCCC1 (stereo not given) | 107.9%
81 | CCOCc1nn(C)c2c1CN(CCO)CC2 | 105.8%
82 | c1ccc(OCCNC2CCN(c3ncccn3)CC2)cc1 | -7.109%
83 | CC(=O)Nc1ccccc1Sc1nc(Br)nn1C | 114.6%
84 | CCc1nc(C)ncc1C(=O)N1CCCC(n2nc(C)nc2C)C1 (stereo not given) | -5.056%
85 | COc1ccc(N2CCC(N3C[C@H](NC(C)=O)[C@@H](C(C)C)C3)CC2)cc1 | 0.1798%
86 | CN1CC2(CCCN(C(=O)c3cnc4ccc(F)cc4c3O)C2)OC1=O (stereo not given) | -10.25%
87 | CS(=O)(=O)N1CCOCC2(CCN(C(=O)c3cccnc3)CC2)C1.O=C(O)C(F)(F)F | -2.226%
88 | CCC(=O)N1CCC(c2nc3ccc(NC(C)C)cn3n2)CC1 | -7.587%
89 | CCN(Cc1ccoc1)C(=O)Nc1ccccc1CN1CCOCC1 | 2.801%
90 | CC(CCc1ccccc1)NC(=O)CNCCCN1CCOCC1.O=C(O)C(=O)O (stereo not given) | 7.217%
91 | C1CCN(CCOC2CCNCC2)C1 | -3.216%
92 | c1ccc2c(c1)CC(CNCc1ccncc1)(N1CCCCC1)C2 | -2.88%
93 | Cc1ccc(C(=O)N2CCN(CC(O)c3ccc(F)cc3)CC2)s1 (stereo not given) | -1.791%
94 | Oc1cc(CC2COCCN(CC3(O)CCOCC3)C2)ncn1 (stereo not given) | 130%
95 | O=S(=O)(Nc1cn[nH]c1)c1ccc(Br)c(F)c1 | -16.59%
96 | CCCS(=O)(=O)N1CCN(c2ccnc(N3CCCC3)n2)CC1 | 2.468%
97 | CC(C)CCN(C(=O)c1ccc(-n2ncc(C#N)c2N)cc1)C1CC1 | 92.49%
98 | Cc1n[nH]c(=O)c2c(NC(=O)CN3CCC(C)CC3)oc(C)c12 | 8.431%
99 | Cc1ccc(N2CC[C@H]3OCC[C@@]3(C(=O)N3CCCC3)C2)nn1 | 99.3%
100 | COc1ccc(NC(=O)N2CCN(c3ncccn3)CC2)cn1 | 4.438%
